# Rows were chosen to be rich in hits. Some 2.4% of all compounds tested hit in one or more screens of this group.
# FEN1 inhibitor: inhibitors of human flap endonuclease 1; Recombinant FEN1 flap cleavage, fluorescence, 15 min; Potency, µM (top dose mostly 114 µM), for the others: at the highest dose activity change, negative = inhibition, hits mostly inhibitors; 390,000 compounds, 0.35% hits; AID 588795; also: % is scaled to controls: 0 for no effect and ±100 for the full control effect; nearly all actives have a fitted effect of over 65% in size
# Target sequence (P39748 whole entry, looked up): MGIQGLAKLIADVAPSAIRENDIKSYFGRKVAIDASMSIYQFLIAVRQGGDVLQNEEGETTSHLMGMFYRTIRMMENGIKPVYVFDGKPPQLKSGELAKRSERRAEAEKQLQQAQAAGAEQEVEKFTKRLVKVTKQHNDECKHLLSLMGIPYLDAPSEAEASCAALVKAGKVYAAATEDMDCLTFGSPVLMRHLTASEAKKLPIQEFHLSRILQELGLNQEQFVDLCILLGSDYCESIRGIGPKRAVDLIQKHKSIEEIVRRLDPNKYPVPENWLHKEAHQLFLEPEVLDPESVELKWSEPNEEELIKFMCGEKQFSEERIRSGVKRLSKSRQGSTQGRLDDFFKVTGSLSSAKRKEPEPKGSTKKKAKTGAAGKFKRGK
#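 Nuclease activity of 10 nM FEN1 was measured after 15 min of room-temperature exposure to titrated compounds, by adding 50 nM flap substrate and reading plates at 0 and 15 min.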
# POLH inh: inhibitors of human DNA polymerase eta; Q9Y253; recombinant Pol eta, fluorescent DNA replication assay; Potency, µM (doses to about 114 µM), inactives show top-dose activity change, negative = inhibition, usual class: inhibitors; 390,000 compounds, 1.2% hits; AID 588591; also: % is scaled to controls: 0 for no effect and ±100 for the full control effect
#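 Fluorescent replication assay: 50 nM final substrate added after a 15 min room-temperature compound preincubation with 10 nM enzyme. Signal taken at 0 min and again at 10 min.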
# Pol beta inh: DNA polymerase beta (human) inhibition; P06746; Pol beta primer extension/strand displacement, fluorescence kinetic; Potency, µM (top dose mostly 114 µM), for inactives: top-dose activity change, negative = inhibition, usual class: inhibitors; 340,000 compounds, 1.3% hits; AID 485314; also: % is scaled to controls: 0 for no effect and ±100 for the full control effect
#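 Preincubation: enzyme (10 nM) with compound, 15 min, RT. Reaction: substrate added to 50 nM final. Reads: 0 and 10 min. Analysis: normalized, Hill fit.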
# WRN helicase inh: WRN helicase (human) inhibition. 360,000 compounds, 0.46% hits. WRN helicase unwinding, fluorescent forked duplex, kinetic. Potency, µM (titrated, usually from 114 µM), without a hit: at the top dose activity change, negative = inhibition, usual class: inhibitors; also: % is scaled to controls: 0 for no effect and ±100 for the full control effect; nearly all actives have a fitted effect of over 55% in size
#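 Kinetic red-fluorescence monitoring (525/598 nm) tracks WRN helicase activity after 100 nM fluorophore-quencher forked duplex and 2 mM ATP are added to 20 nM enzyme pretreated 15 min at room temperature with compound.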
# POLI inh: inhibitors of human DNA polymerase iota. Q9UNA4. Pol iota fluorescent replication assay, 10 min. Potency, µM (titrated, usually from 115 µM), for inactives: at the top dose activity, negative = inhibition, hits mostly inhibitors. 390,000 compounds, 1% hits. AID 588590
#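 Fluorescent replication assay read twice, at 0 min and 10 min after adding 50 nM (final) substrate. Enzyme (10 nM) and compounds were first incubated 15 min at room temperature; enzyme-free buffer wells were negative controls.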
# Pol kappa inh: DNA polymerase kappa (human) inhibition; Q9UBT6; purified Pol kappa, fluorescent DNA synthesis assay, 10 min; Potency, µM (doses to about 107 µM), without a hit: at the top dose activity, negative = inhibition, hits mostly inhibitors; 400,000 compounds, 0.53% hits; AID 588579; also: % is scaled to controls: 0 for no effect and ±100 for the full control effect
#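 Pol kappa 10 nM + cpd, 15 min RT; start w/ substrate 50 nM final; fluorescence kinetic read, 0 and 10 min. Neg ctrl: buffer, no enzyme.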
# Starred values were filed as active, the others as inactive; ? = inconclusive; . = no result given; [ ] = dose if it differs, or a comment. Calls follow the shape of the dose curve; as a rule, active = well fitted curve in the direction sought with a large enough effect; inconclusive = small, poorly fitted or top-dose-only effect, or another doubt; inactive = no such curve, though single readings can be large; an effect the other way counts as inactive or inconclusive. Potency is read from the fitted curve at half-maximal effect.
SMILES,FEN1 inhibitor,POLH inh,Pol beta inh,WRN helicase inh,POLI inh,Pol kappa inh
NC1(C(=O)O)CCc2cc(C(=O)O)ccc21 (stereo not given),.,?,?,.,-11%[58.9 µM],-11%[60.1 µM]
Cc1ccc(NC(=O)CCS(=O)(=O)c2cc(Br)cc3c2N(C(=O)C2CC2)CC3)cc1,-4%,-10%,-24%,.,3%,-3%
CCC(=O)Nc1c(C#N)c2nc3ccccc3nc2n1-c1ccc(C)cc1,-10%,46%,.,9%,22%,-1%
COc1ccc2[nH]c3nc(SCC(=O)Nc4ccc5c(c4)OCO5)nnc3c2c1,4%,?,22µM*,-17%,?,-3%
COc1cc(/C=C(\C#N)C(=O)Nc2nnc(C(F)(F)F)s2)ccc1OCc1ccc(C(F)(F)F)cc1C(F)(F)F,?,.,.,.,.,6.7µM*
O=C1NC2CCCCC2C(=O)N1OS(=O)(=O)c1ccccc1 (stereo not given),46%,-10%,.,50µM*,?,-6%
O=C(/C=C/c1ccncc1)c1ccc(NC(=O)c2ccccc2F)cc1,?,-15%,16µM*,?,?,-10%
O=C1Nc2ccc(I)cc2C1=Cc1cc(Br)c(O)c(Br)c1,35µM*,.,.,.,45µM*,?
COc1cccc2nccc(/C=C/c3ccc(N(C)C)cc3)c12,-16%,.,.,.,?,-20%
Cc1cc(C)cc(N2C(=O)C=CC2=O)c1,-13%,-6%,.,20µM*,-1%,-12%
COc1ccccc1CNC(=O)c1oc2ccc3c(c2c1C)C(=O)CC(C)(C)O3,-19%,.,2%,.,89µM*,-19%
CC(=O)N[C@@H](C=O)[C@@H](O)[C@H](O)[C@H](O)CO,.,.,.,.,.,-9%[60.1 µM]
O=C(Nc1n[nH]c(=S)s1)c1ccco1,?,-3%,6%,-8%[11.6 µM],?,56µM*
CCC(C)NC(=O)c1cc2n(n1)CCCN(Cc1ccc(C)cc1)C2=O (stereo not given),0%,-2%,6%,.,-17%,-5%[60.1 µM]
COCOc1cc(O)c2c(=O)c(OCOC)c(-c3ccc(OCOC)c(OCOC)c3)oc2c1,-13%,?,.,-12%,?,79µM*
O=C(NNC(=O)C1[C@H]2CCCC[C@@H]12)c1ccc(=O)oc1 (stereo not given in full),10%,?,79µM*,-2%[11.6 µM],22µM*,?
Cc1ccc2c(c1)c(C)cc(=O)n2CCC(=O)O,-6%,-3%,13µM*,-12%,3%,-6%[60.1 µM]
O=C1C=C(Nc2cccnc2)c2ccccc2C1=O,-7%,32µM*,.,-21%,50µM*,-14%
CCOC(=O)c1cc(S(=O)(=O)Nc2ccccc2OCC)[nH]n1,-8%,6%,9%,.,?,-5%[60.1 µM]
Cc1oc(-c2cccc(Cl)c2)nc1CN1CCC(C(=O)NC(C)C)CC1,-4%,-16%,15%,.,89µM*,-20%
CCCCCC(=O)O[C@H](CC(=O)O)C[N+](C)(C)C,.,.,.,.,.,-11%[19.4 µM]
O=[N+]([O-])c1ccc(Oc2ccc(S(=O)(=O)Nc3ccccc3)cc2)cc1,0%,-29%,11%,-6%,135%,-18%
O=C(O)C(c1ccccc1)N1C(=O)/C(=C/c2cccs2)SC1=S (stereo not given),3%,-8%,1%,-29%,?,0%
CN(CC(=O)Nc1ccccc1C(F)(F)F)C(=O)CCc1nc2sc3c(c2c(=O)[nH]1)CCCC3,-8%,45µM*,?,7%[11.6 µM],?,-9%
C(=C\n1nnc2ccccc21)/c1ccc[nH]1,?,50µM*,.,?,?,25µM*
SMILES,FEN1 inhibitor,POLH inh,Pol beta inh,WRN helicase inh,POLI inh,Pol kappa inh
Cc1c(C)c2c(C)nn(-c3ccccc3)c2[nH]c1=O,7%,-18%,14%,-1%,27%,-7%
CCCCCCCCCCCCC(=O)N1CCCC[C@H]1CNC(=O)[C@@H](N)CCCCN,.,.,.,.,.,-10%[19.4 µM]
C=C1C(=O)C23C(O)C1CCC2C12CCCC(C)(COC(C)=O)C1C(O)C3(O)OC2 (stereo not given),-15%,1%,.,18µM*,-3%,-4%
Cc1ccc(-c2c(C)n3c4c(=O)n(C)c(=O)n(C)c4nc3n2CCCO)cc1,-11%,-16%,-10%,.,18%,3%
CCc1cc(=O)oc2c(C)c(OCC(=O)Nc3ccc(S(=O)(=O)N(CC)CC)cc3)ccc12,1%,-11%,15%,.,?,?
COc1ccccc1NCCC(=O)O,-12%,31%,-20%,2%,-26%,-11%
CCOc1ccc(S(=O)(=O)Nc2cc(NS(=O)(=O)c3ccc(OCC)cc3)cc(C(=O)O)c2)cc1,-10%,25µM*,.,-23%,?,79µM*
Cc1cc2nc(-c3ccc(SCc4ccccc4C#N)nc3)[nH]c2cc1C,-14%,3%,3%,-33%,?,-14%
CN(Cc1ccco1)C(=O)CCc1nc2sc3c(c2c(=O)[nH]1)CCCC3,-13%,?,8%,-23%,45µM*,?
O=C(NCc1ccc(F)cc1)c1ccc(CS(=O)(=O)c2ccc(Cl)cc2)o1,-9%,-11%,?,.,-1%,1%[60.1 µM]
CCOc1ccccc1C(=O)NCC(=O)NNC(=O)c1cccc(S(=O)(=O)Nc2ccc(OC)cc2)c1,0%,-15%,.,-7%,-11%,-6%
CC(=O)c1ccc(NC(=O)c2ccc(NC(=O)c3ccco3)cc2)cc1,?,9%,28%,-3%,-19%,-11%
C=CCn1c(SC(C)C#N)nc2ccccc2c1=O (stereo not given),15%,.,.,.,18%,-4%
O=C(O)c1ccccc1/C=N/Nc1ccc(S(=O)(=O)N2CCCC2)cc1[N+](=O)[O-],-4%,-7%,-1%,-19%,39%,-3%
CN(Cc1ccccc1)/[N+]([O-])=N/Oc1ccc([N+](=O)[O-])cc1[N+](=O)[O-],1%,.,.,.,?,1%

# Bioassay records (PubChem)
